Assay results from PubChem BioAssay AID1159580 (chemical genetic matrix, 2015).
Where “and” joins values, the source holds several entries; their conditions need not be identical. Equal values may be shown once. Out of some 5,500 compounds screened, about 2,000 (36%) were called active. Another 18% or so got no clear call; they are omitted. No stated cut-off is given here; in the data, active means normalized growth mostly below about 0.91 (no sharp cut-off); inconclusive means no clear call, values can overlap the other calls; inactive means mostly above about 0.92. Some of the results follow.

Assay: chemical genetic growth profiling, strain panel (AID 1159580);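 further: tested at 20 µM; growth read once vehicle control cultures reached saturation at 30 °C; 1 = growth at the plate median or of vehicle wells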
Details: S. cerevisiae deletion strains, growth OD

Measured: normalized growth

CC1(C)C2CC(=O)[C@]3(C)C(CC[C@@]4(C)[C@H](c5ccoc5)OC(=O)C5OC543)[C@@]2(C)[C@@H](O)C[C@H]1O (stereo not given in full)
inactive: locus YAL021C, strain ccr4, stronger effect = lower value 0.987 | locus YAL026C, strain drs2, stronger effect = lower value 1.01 | locus YAL030W, strain snc1, stronger effect = lower value 1 | locus YBL061C, strain skt5, stronger effect = lower value 1.01 | locus YBR009C, strain hhf1, stronger effect = lower value 1.02 | locus YBR021W, strain FUR4, stronger effect = lower value 1 | locus YBR023C, strain chs3, stronger effect = lower value 1.01 | locus YBR171W, strain sec66, stronger effect = lower value 1.03 | locus YBR229C, strain ROT2, stronger effect = lower value 1.01 | locus YBR231C, strain swc5, stronger effect = lower value 1.01 | locus YBR279W, strain paf1, stronger effect = lower value 1 | locus YCL011C, strain gbp2, stronger effect = lower value 1.01 | locus YCL016C, strain dcc1, stronger effect = lower value 1.01 | locus YCL029C, strain bik1, stronger effect = lower value 1.02 | locus YCL069W, strain vba3, stronger effect = lower value 1.02 | locus YCR088W, strain abp1, stronger effect = lower value 1.01 | locus YDL005C, strain med2, stronger effect = lower value 1 | locus YDL035C, strain GPR1, stronger effect = lower value 1.08 | locus YDL040C, strain nat1, stronger effect = lower value 1 | locus YDL074C, strain BRE1, stronger effect = lower value 1.09 | locus YDL101C, strain DUN1, stronger effect = lower value 1.02 | locus YDL134C, strain PPH21, stronger effect = lower value 1.04 | locus YDL185W, strain tfp1, stronger effect = lower value 0.996 | locus YDL192W, strain arf1, stronger effect = lower value 1.01 | locus YDR001C, strain nth1, stronger effect = lower value 1 | locus YDR069C, strain doa4, stronger effect = lower value 0.995 | locus YDR101C, strain arx1, stronger effect = lower value 0.98 | locus YDR137W, strain rgp1, stronger effect = lower value 1.02 | locus YDR159W, strain sac3, stronger effect = lower value 1.03 | locus YDR162C, strain NBP2, stronger effect = lower value 1.05 | locus YDR195W, strain ref2 0.968 | locus YDR297W, strain sur2, stronger effect = lower value 1.01 | locus YDR318W, strain mcm21, stronger effect = lower value 1 | locus YDR334W, strain swr1, stronger effect = lower value 1 | locus YDR335W, strain msn5, stronger effect = lower value 1.01 | locus YDR388W, stronger effect = lower value 0.976 | locus YDR392W, strain spt3, stronger effect = lower value 1.01 | locus YDR502C, strain sam2, stronger effect = lower value 1.01 | locus YEL003W, strain gim4, stronger effect = lower value 1.01 | locus YEL037C, strain rad23, stronger effect = lower value 1 | locus YEL061C, strain CIN8 (second series), stronger effect = lower value 0.994 | locus YER015W, strain faa2, stronger effect = lower value 0.997 | locus YER016W, strain bim1, stronger effect = lower value 1.01 | locus YER110C, stronger effect = lower value 0.988 | locus YER111C, strain swi4, stronger effect = lower value 1.01 | locus YER155C, strain BEM2 (second series), stronger effect = lower value 1.02 | locus YER155C, strain BEM2, stronger effect = lower value 1 | locus YER167W, strain BCK2, stronger effect = lower value 1.01 | locus YFR010W, strain ubp6, stronger effect = lower value 0.994 | locus YGL078C, strain dbp3, stronger effect = lower value 0.987 | locus YGL086W, strain mad1, stronger effect = lower value 1 | locus YGL167C, strain pmr1, stronger effect = lower value 1 | locus YGL173C, strain kem1, stronger effect = lower value 1.01 | locus YGL227W, strain vid30, stronger effect = lower value 1.03 | locus YGL240W, strain doc1, stronger effect = lower value 1.01 | locus YGL248W, strain PDE1, stronger effect = lower value 1.06 | locus YGL253W, strain hxk2, stronger effect = lower value 1 | locus YGR078C, strain PAC10, stronger effect = lower value 1.05 | locus YGR135W, strain pre9, stronger effect = lower value 1 | locus YGR252W, strain gcn5, stronger effect = lower value 0.913 | locus YHR013C, strain ard1, stronger effect = lower value 1.02 | locus YHR027C, strain rpn1, stronger effect = lower value 0.985 | locus YHR030C, strain SLT2, stronger effect = lower value 1.02 and 1.04 | locus YHR079C, strain IRE1 (second series), stronger effect = lower value 0.985 | locus YHR079C, strain IRE1, stronger effect = lower value 1.03 | locus YHR094C, strain hxt1, stronger effect = lower value 0.982 | locus YHR129C, strain ARP1, stronger effect = lower value 1.03 | locus YHR142W, strain chs7, stronger effect = lower value 0.989 | locus YHR200W, strain rpn10, stronger effect = lower value 0.996 | locus YIL066C, strain RNR3, stronger effect = lower value 1.02 | locus YIL073C, strain SPO22, stronger effect = lower value 1.12 | locus YIL125W, strain kgd1, stronger effect = lower value 0.992 | locus YIR030C, strain dcg1, stronger effect = lower value 0.985 | locus YJL092W, strain hpr5, stronger effect = lower value 1 | locus YJL095W, strain BCK1 (second series), stronger effect = lower value 1.02 | locus YJL095W, strain BCK1, stronger effect = lower value 1.07 and 1.01 | locus YJL115W, strain asf1, stronger effect = lower value 0.999 | locus YJL129C, strain trk1, stronger effect = lower value 1.02 | locus YJL134W, strain LCB3, stronger effect = lower value 1.01 | locus YJL154C, strain vps35, stronger effect = lower value 0.999 | locus YJL164C, strain tpk1, stronger effect = lower value 1.01 | locus YJL166W, strain qcr8, stronger effect = lower value 1.01 | locus YJL168C, strain set2, stronger effect = lower value 1 | locus YJL187C, strain SWE1 (second series), stronger effect = lower value 1.03 | locus YJL187C, strain SWE1, stronger effect = lower value 1.01 | locus YJR066W, strain TOR1, stronger effect = lower value 0.964 | locus YKL009W, strain mrt4, stronger effect = lower value 0.998 | locus YKL068W, stronger effect = lower value 0.984 | locus YKL085W, strain MDH1 (second series), stronger effect = lower value 0.989 | locus YKL085W, strain MDH1, stronger effect = lower value 0.989 | locus YKL160W, strain elf1, stronger effect = lower value 1.02 | locus YKL190W, strain CNB1, stronger effect = lower value 1.01 | locus YKR001C, strain vps1, stronger effect = lower value 0.997 | locus YKR026C, strain gcn3, stronger effect = lower value 1.01 | locus YKR091W, strain srl3, stronger effect = lower value 1.01 | locus YLL001W, strain dnm1, stronger effect = lower value 0.999 | locus YLL026W, stronger effect = lower value 1 | locus YLL041C, strain sdh2, stronger effect = lower value 0.997 | locus YLR027C, strain aat2, stronger effect = lower value 1.01 | locus YLR039C, strain RIC1, stronger effect = lower value 1.17 | locus YLR058C, strain SHM2, stronger effect = lower value 1.03 | locus YLR102C, strain apc9, stronger effect = lower value 0.989 | locus YLR113W, strain HOG1, stronger effect = lower value 0.988 | locus YLR221C, strain rsa3, stronger effect = lower value 1.01 | locus YLR258W, strain gsy2, stronger effect = lower value 1.01 | locus YLR262C, strain YPT6 (second series), stronger effect = lower value 1.01 | locus YLR268W, strain sec22, stronger effect = lower value 1.02 | locus YLR320W, strain mms22, stronger effect = lower value 1 | locus YLR342W, strain FKS1 (second series), stronger effect = lower value 1.04 | locus YLR342W, strain FKS1, stronger effect = lower value 1.02 | locus YLR357W, strain rsc2, stronger effect = lower value 1.01 | locus YLR370C, strain arc18, stronger effect = lower value 0.996 | locus YLR371W, strain rom2, stronger effect = lower value 0.992 | locus YLR384C, strain iki3, stronger effect = lower value 0.99 | locus YLR418C, strain cdc73, stronger effect = lower value 0.974 | locus YML016C, strain PPZ1, stronger effect = lower value 1.01 | locus YML032C, strain rad52, stronger effect = lower value 0.986 | locus YML120C, strain ndi1, stronger effect = lower value 1.01 | locus YML124C, strain tub3, stronger effect = lower value 0.992 | locus YMR058W, strain fet3, stronger effect = lower value 1 | locus YMR078C, strain ctf18, stronger effect = lower value 0.988 | locus YMR125W, strain sto1, stronger effect = lower value 1.01 | locus YMR129W, stronger effect = lower value 1 | locus YMR205C, strain PFK2, stronger effect = lower value 1.03 | locus YMR223W, strain ubp8, stronger effect = lower value 0.985 | locus YMR231W, strain pep5, stronger effect = lower value 1.01 | locus YMR263W, strain SAP30, stronger effect = lower value 1.01 | locus YMR307W, strain GAS1, stronger effect = lower value 1.15 | locus YNL067W, strain RPL9B, stronger effect = lower value 1.02 | locus YNL071W, strain lat1, stronger effect = lower value 1 | locus YNL153C, strain GIM3, stronger effect = lower value 1.06 | locus YNL183C, strain NPR1, stronger effect = lower value 0.967 | locus YNL209W, strain ssb2, stronger effect = lower value 0.997 | locus YNL233W, strain BNI4, stronger effect = lower value 1.06 | locus YNL248C, strain rpa49, stronger effect = lower value 1 | locus YNL250W, strain rad50, stronger effect = lower value 1.03 | locus YNL271C, strain bni1, stronger effect = lower value 0.968 | locus YNL298W, strain CLA4, stronger effect = lower value 0.991 | locus YNL307C, strain MCK1, stronger effect = lower value 0.987 | locus YNL322C, strain KRE1 (second series), stronger effect = lower value 1.03 | locus YNR049C, strain mso1, stronger effect = lower value 0.997 | locus YNR052C, strain pop2, stronger effect = lower value 0.975 | locus YOL012C, strain htz1 1.54 | locus YOL147C, strain pex11, stronger effect = lower value 0.982 | locus YOR001W, strain rrp6, stronger effect = lower value 1.01 | locus YOR061W, strain CKA2, stronger effect = lower value 1.01 | locus YOR069W, strain VPS5, stronger effect = lower value 1.01 | locus YOR070C, strain gyp1, stronger effect = lower value 1 | locus YOR080W, strain dia2, stronger effect = lower value 0.999 | locus YOR083W, strain WHI5, stronger effect = lower value 1.02 | locus YOR106W, strain vam3, stronger effect = lower value 1.01 | locus YOR136W, strain idh2, stronger effect = lower value 0.986 | locus YOR144C, strain elg1, stronger effect = lower value 0.979 | locus YOR184W, strain ser1, stronger effect = lower value 1.01 | locus YOR231W, strain MKK1, stronger effect = lower value 1.03 | locus YOR265W, strain rbl2, stronger effect = lower value 0.983 | locus YOR270C, strain vph1, stronger effect = lower value 0.904 | locus YOR290C, strain snf2, stronger effect = lower value 1.02 | locus YOR316C, strain cot1, stronger effect = lower value 0.979 | locus YPL051W, strain arl3, stronger effect = lower value 0.994 | locus YPL078C, strain atp4, stronger effect = lower value 1.03 | locus YPL106C, strain sse1, stronger effect = lower value 1.02 | locus YPL240C, strain hsp82, stronger effect = lower value 1 | locus YPL241C, strain CIN2, stronger effect = lower value 1.02 | locus YPL256C, strain CLN2, stronger effect = lower value 1.03 | locus YPR119W, strain clb2, stronger effect = lower value 0.978 | locus YPR141C, strain kar3, stronger effect = lower value 0.99 | locus YPR163C, strain tif3, stronger effect = lower value 0.997 | locus YPR167C, strain met16, stronger effect = lower value 1 | strain wtn01, stronger effect = lower value 1
